# PNC assembly inh = blocks assembly of the perinucleolar compartment. PC3M PTB-GFP, PNC prevalence imaging, 16 h; active compounds read low. 3.1% of 140,000 active. activity change (PNC), negative = inhibition, % at 10 µM. AID 2417;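 active = readout at or below -70, meaning at least 70% loss of cells showing the perinucleolar compartment, a nuclear body marking cancer cells; inconclusive = readout between -30 and a set limit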;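 note: plate controls were DMSO wells for no effect and camptothecin positive control wells for full effect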
#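 Compounds are pinned in duplicate onto adhered PC3M cells stably expressing GFP-tagged PTB and incubated 16 h at 37 C. Cells are then fixed, nuclei stained with Hoechst, and PNC-positive cells counted.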
# HPGD block = HPGD (human) dehydrogenase inhibition; AID 894; purified HPGD, NADH fluorescence kinetic, PGE2 substrate; Potency, µM, inactives show at the top dose activity change, negative = inhibition, most hits filed as inhibitors; P15428; 4.3% of 150,000 active; note: potency is the fitted concentration of half-maximal effect
#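 NADH formation kinetics: reaction with 30 uM PGE2 and 1 mM NAD+ (final), 20 nM enzyme, Tris-HCl pH 8 with Tween 20, after 15 min compound preincubation at room temperature. Fluorescence change, last versus first of five reads.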
# LMNA splice mod = modulators of lamin A splicing; HeLa LMNA splicing GFP/RFP minigene ratio, 48 h; Potency, µM (highest dose often 46.1 µM), for the others: at the highest dose ratio change, negative = inhibition, usual class: inhibitors; 0.01% of 200,000 active; AID 1487; active = well fitted inhibition curve with a large enough effect in the signal ratio, with a control signal flat, not every such curve was filed as active; inconclusive = small, poorly fitted or top-dose-only effect, or effect the other way, or a change in a side signal; the % refers to the signal ratio; note: potency is the fitted concentration of half-maximal effect
#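 Read-out is the ratio of GFP to DsRed2 object intensity, acquired by 488 nm laser-scanning cytometry on HeLa lamin A-EGFP minigene reporter cells. Compound incubation 48 hrs at 37 °C in Opti-MEM with 2% FBS; DMSO 0.5% final.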
# ALOX12 inhib = blocks human 12-lipoxygenase activity; P18054; purified 12-hLO, xylenol orange hydroperoxide absorbance; Potency, µM (titrated, usually from 57.1 µM), for inactives: top-dose activity change, negative = inhibition, actives largely listed as inhibitors; 0.12% of 150,000 active; active = well fitted inhibition curve with a large enough effect; inconclusive = small, poorly fitted or top-dose-only effect; note: potency is the fitted concentration of half-maximal effect; nearly all actives have a fitted effect of over 55% in size
#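 Lipoxygenase turnover measured by absorbance at 573 and 405 nm after Fe-XO development. Human 12hLO 150 nM, arachidonate 40 uM, pH 7.0 Hepes buffer with detergent; 15 min compound preincubation, 30 min reaction.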
# ALDH1A1 inh = inhibitors of human aldehyde dehydrogenase 1A1. P00352. Purified ALDH1A1, NADH fluorescence, propionaldehyde substrate. Potency, µM (doses to about 75.3 µM), inactives show at the top dose activity, negative = inhibition, most hits filed as inhibitors. 7.3% of 220,000 active. AID 1030;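 note: potency is the fitted concentration of half-maximal effect; plate controls were no enzyme wells and a reference inhibitor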
# Target sequence (P00352 whole entry, looked up): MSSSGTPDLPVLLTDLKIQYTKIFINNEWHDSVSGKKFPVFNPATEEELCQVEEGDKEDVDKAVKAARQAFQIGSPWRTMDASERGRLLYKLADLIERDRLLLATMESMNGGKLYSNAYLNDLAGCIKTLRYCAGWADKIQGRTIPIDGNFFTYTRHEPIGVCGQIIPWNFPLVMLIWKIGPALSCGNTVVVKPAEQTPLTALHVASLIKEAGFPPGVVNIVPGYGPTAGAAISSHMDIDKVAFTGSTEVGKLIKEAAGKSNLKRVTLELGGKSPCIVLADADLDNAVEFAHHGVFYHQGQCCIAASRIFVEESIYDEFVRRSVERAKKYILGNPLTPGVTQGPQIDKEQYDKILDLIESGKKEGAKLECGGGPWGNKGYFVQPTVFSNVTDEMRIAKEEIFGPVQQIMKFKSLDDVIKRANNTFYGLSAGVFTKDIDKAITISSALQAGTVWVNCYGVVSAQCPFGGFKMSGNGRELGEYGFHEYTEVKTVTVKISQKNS
# * = called active by the depositor; ? = inconclusive; nt = no result given; [ ] = remark or other dose. In the library only some 10% were active in any assay of this set; here they are far more common. Unless noted, calls come from the whole dose curve; as a rule, active = well fitted inhibition curve with a large enough effect (not every such curve was filed as active); inconclusive = small, poorly fitted or top-dose-only effect, or another doubt; inactive = no such curve, though single readings can be large or run the other way. Unless noted, % is set by controls: 0 for no effect and ±100 for the full control effect.
SMILES,PNC assembly inh,HPGD block,LMNA splice mod,ALOX12 inhib,ALDH1A1 inh
O=C(Nc1ccccc1C(=O)NCc1ccco1)Nc1cccc2ccccc12,nt,nt,?,nt,-7%
COc1cc(C2C(C#N)=C(N)Oc3cc(N)ccc32)cc(OC)c1OC (stereo unspecified),-89*,-17%,?,7%,3%
N#Cc1cnn(CC2CCCCC2)c1N,-97*,-11%,3%,-1%,5%
O=C1c2oc3ccc(Cl)cc3c(=O)c2C(c2ccccn2)N1CCCN1CCOCC1 (stereo unspecified),-23,-29%,-10%,-2%,7.9µM*
COCCCn1c(=S)[nH]c2sc3c(c2c1=O)CCCS3,nt,nt,?,nt,25µM*
Nc1ccc(-c2ccc(Nc3cc(S(=O)(=O)O)c(N)c4c3C(=O)c3ccccc3C4=O)cc2)c(S(=O)(=O)O)c1,nt,-28%,nt,-15%[11.4 µM],-15%[13.5 µM]
C=CCOc1ccc(C2c3c(oc4ccccc4c3=O)C(=O)N2CCCN2CCOCC2)cc1 (stereo unspecified),23,-8%,6%,-24%,18µM*
O=C(Nc1ccccc1)c1ccc2nc(-c3ccco3)c(-c3ccco3)nc2c1,21,5µM*,-2%,-29%,0.18µM*
O=C(Cn1nnc(-c2ccccc2F)n1)Nc1cccc2ncccc12,-82*,-5%,?,-3%,-2%
COc1ccc(/C=N/n2cc(-c3ccc(OC)cc3)nc2N)cc1,-129*,-24%,-21%,-8%,?
O=C(CCN1C(=O)/C(=C/c2cccc(Br)c2)SC1=S)NNC(=O)c1cccnc1,-2,-2%,1%,-1%,10%
CCc1cc(C(=O)NNC(=S)Nc2cccc(C)c2)cs1,?,-8%,-9%,-4%,?
O=C(c1nc(-c2ccccc2)n(-c2ccccc2)n1)N1CCCCCC1,70,-15%,15%,-4%,8.9µM*
COc1ccc(C2=NO[C@@H]3C(=O)N(c4ccc(C)cc4C)C(=O)[C@H]23)cc1OC,12,-13%,4%,-7%,22µM*
CC(=O)c1c(C)[nH]c(C(=O)CSc2nc3ccc(C)cc3[nH]2)c1C,-15,-30%,-17%,5%,25µM*
COc1ccc(Cn2nnnc2C(c2cccs2)N2CCN(c3ccccc3)CC2)cc1 (stereo unspecified),29,-17%,?,-3%,-6%
Cc1ccc(NC(=O)CN2C(=O)c3ccccc3Sc3ccc(C(=O)N4CCCC4)cc32)cc1,nt,nt,-8%[46 µM],nt,nt
O=C(/C=C/c1ccc([N+](=O)[O-])s1)N1CCCCC1,nt,nt,12%[46 µM],nt,28µM*
CCOC(=O)c1[nH]c(C)c(C(=O)NC2CCCCCC2)c1C,9,-2%,9%,-1%,-3%
Cc1nc(N2CCCCC2)sc1C(=O)c1cccc([N+](=O)[O-])c1,nt,nt,?,nt,10µM*
CCCCN(CC)C(=O)c1ccc(-c2ccccc2)cc1,28,2µM*,-3%,0%,-3%
CC1CC(C)CN(C(=O)/C=C/c2ccc([N+](=O)[O-])s2)C1 (stereo unspecified),nt,nt,nt,nt,2.8µM*
COc1cccc(-c2ccc3ncnc(Nc4ccccc4)c3c2)c1,nt,nt,?,nt,4%
CCN1CCc2c(OCC(=O)N3CCC(C)CC3)cccc2C1=O,nt,nt,nt,nt,4%
O=c1[nH]n(-c2ccc(Cl)cc2)c2ncccc12,3,11µM*,2%,-3%,2%
Cc1ccc(NC(=O)Cn2ccsc2=N)c([N+](=O)[O-])c1,nt,nt,nt,nt,7.1µM*
Cc1cccc(NC(=S)N(CCCN2CCOCC2)Cc2cn(C)c3ccccc23)c1,?,-2%,?,-2%,?
Cc1ccc(Cn2ccn(Cc3ccc(C)cc3)c(=O)c2=O)cc1,nt,nt,8%[46 µM],nt,nt
FC(F)(F)c1ccccc1-c1nccc(N2CCNCC2)n1,nt,nt,3%,nt,15%
O=C(CSc1nc2cc(Cl)ccc2s1)c1ccco1,-7,22µM*,14%,-19%,?

# Source: PubChem BioAssay (National Center for Advancing Translational Sciences (NCATS))
